Among the data in PubChem BioAssay are composite z-score and z-score values, retold here.

Experiment [1] is described as follows: small molecules captured by biotinylated probe aFSTL3 – biochemical, small-molecule microarray, fluorescence 635/667, stem cell growth factor project, primary screen (AID 1064).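 Further: measures binding of the biotinylated anti-FSTL3 antibody to printed compounds.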 The following applies: higher = more signal.
A short description of experiment [2]: binders from COS7 lysate, DM2A8 probe, primary screen, torsin A project, cell lysate, small-molecule microarray, fluorescence 635/667 (AID 1065). The following applies: higher = more signal, COS7 lysate expressing mutant human TOR1A.
Experiment [3] in a line: small molecules captured by biotinylated probe aFGF2 – biochemical, small-molecule microarray, fluorescence 635/667, stem cell growth factor project, primary screen (AID 1067).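 Further: measures binding of biotinylated aFGF2 protein to printed compounds on slides; z-score merges feature fluorescence and signal-to-noise across triplicate slides.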 The following applies: higher = more signal.
Experiment [4] is described as follows: small molecules captured by biotinylated probe aFGF10 – biochemical, small-molecule microarray, fluorescence 635/667, stem cell growth factor project, primary screen (AID 1071).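 Further: score merges 667 nm spot intensity and signal to noise from triplicate slides.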 The following applies: higher = more signal.
Experiment [5] concerns the target Neurogenic locus notch homolog protein 2 (Homo sapiens) (UniProt Q04721). The experiment is described as follows: small molecules binding Notch2 protein – biochemical, small-molecule microarray, 635 nm fluorescence, stem cell growth factors, primary screen (AID 1073). The note with it: higher = more signal.
Experiment [6] concerns the target Pro-neuregulin-1, membrane-bound isoform (Homo sapiens) (UniProt Q02297). The experiment is described as follows: small molecules binding neuregulin-1 protein – biochemical, small-molecule microarray, fluorescence 635/667, psychiatric disease protein project, primary screen (AID 1075).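 Further: score combines 667 nm spot fluorescence with signal to noise.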 The following applies: NRG1 binding, 635 nm fluorescence, higher = more signal.

Experiment [7] deals with Neuregulin-1 EGF-like domain. The experiment is described as follows: small molecules binding NRG1 EGF domain – biochemical, small-molecule microarray, 635 nm fluorescence, primary screen (AID 1081).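 Further: binding of the protein to compounds printed on small-molecule microarray slides.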 The note with it: higher = more signal.
Experiment [8] is described as follows: FRG1 expression reporter modulators in myotubes – cell-based, C2C12 myotubes, firefly/Renilla luciferase, luminescence, FRG1 inhibition for FSHD, primary screen (AID 1084). The following applies: FRG1 promoter luciferase, higher = more signal, called active from +8 up or from −8 down.
Experiment [9] can be described thus: small molecules captured by biotinylated probe aFST – biochemical, small-molecule microarray, fluorescence 635/667, stem cell growth factor project, primary screen (AID 1086).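 Further: score merges 667 nm fluorescence with signal-to-noise of each printed compound spot.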 The following applies: higher = more signal.
Experiment [10] can be described thus: binders of probe aHhip on microarray, primary screen, stem cell growth factor project, biochemical, small-molecule microarray, fluorescence 635/667 (AID 1087).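 Further: score merges spot fluorescence at 667nm with spot signal to noise ratio.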 The following applies: higher = more signal.
Experiment [11] has as its system PRMT1 (protein arginine N-methyltransferase 1). The experiment is described as follows: small molecules binding arginine methyltransferase PRMT1 – biochemical, small-molecule microarray, 635 nm fluorescence, primary screen (AID 1088).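 Further: binding of Prmt1 protein to compounds spotted on small-molecule microarray slides.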 The following applies: higher = more signal.
The nature of experiment [12]: growth effects on S. cerevisiae YJM789 – YJM789 clinical isolate, OD600, 24 h, basal, primary screen (AID 1089).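 Further: growth of clinical yeast isolate S. cerevisiae YJM 789 seeded 1000 cells per well; test concentration not given here.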 The note with it: higher = more signal, called active from +8 up or from −8 down.
Experiment [13] is described as follows: S. pombe growth modifiers, basal conditions – strain 972, OD600, 24 h, no modulator, primary screen (AID 1090).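 Further: basal condition with compound alone and no growth modifier present; test concentration not given here.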 The following applies: S. pombe 972 growth, higher = more signal, called active from +8 up or from −8 down.
Experiment [14] is described as follows: budding yeast growth modifiers under rapamycin – strain BY4716, OD600, 96 h, primary screen (AID 1091). Further: test concentration not given here. The note with it: S. cerevisiae BY4716 + rapamycin, higher = more signal, called active from +8 up or from −8 down.
The target of experiment [15] is Torsin-1A-interacting protein 2 (Homo sapiens) (UniProt Q8NFQ8). The experiment is described as follows: small molecules binding lysate-expressed LULL1 – cell lysate, human LULL1 lysate, 635/667 nm fluorescence, primary screen (AID 1092).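 Further: probe is lysate of COS7 cells overexpressing human LULL1; score merges per-feature 667 nm fluorescence with signal-to-noise.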 The note with it: small-molecule microarray, hLULL1 lysate binding, 635 nm fluorescence; higher = more signal.
Sequence of Torsin-1A-interacting protein 2 (Homo sapiens) (Q8NFQ8 whole entry, looked up): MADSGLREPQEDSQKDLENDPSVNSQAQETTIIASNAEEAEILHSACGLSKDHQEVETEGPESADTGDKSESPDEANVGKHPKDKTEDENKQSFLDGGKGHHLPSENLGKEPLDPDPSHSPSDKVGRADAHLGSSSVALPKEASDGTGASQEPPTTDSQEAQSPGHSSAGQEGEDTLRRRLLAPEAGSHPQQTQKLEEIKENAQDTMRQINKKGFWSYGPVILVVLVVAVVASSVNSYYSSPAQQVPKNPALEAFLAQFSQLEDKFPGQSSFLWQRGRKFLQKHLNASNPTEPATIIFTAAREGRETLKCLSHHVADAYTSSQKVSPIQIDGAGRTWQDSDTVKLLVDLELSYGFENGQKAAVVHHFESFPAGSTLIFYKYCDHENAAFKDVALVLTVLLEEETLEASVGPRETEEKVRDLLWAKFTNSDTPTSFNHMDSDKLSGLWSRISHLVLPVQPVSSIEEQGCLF
The nature of experiment [16]: optical density change of DRC41 E. coli – strain DRC41, OD650, 24 h, E. coli filamentation project, primary screen (AID 1093).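 Further: MC1000 strain lacking acrAB efflux and sulA so SOS filamentation is blocked; test concentration not given here.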 The note with it: E. coli DRC41 growth, higher = more signal, called active from +8 up or from −8 down.
Experiment [17] can be described thus: probe aLefty2 binding to arrayed compounds – biochemical, biotinylated probe, 635/667 nm fluorescence, primary screen (AID 1094).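 Further: score merges spot fluorescence near 667 nm with spot signal-to-noise ratio.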 The following applies: small-molecule microarray, higher = more signal.
Experiment [18] deals with Noggin (protein binding on small-molecule microarray). The experiment is described as follows: small molecules binding Noggin protein – biochemical, 635/667 nm fluorescence, primary screen (AID 1095).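 Further: score merges 667 nm feature fluorescence with signal to noise over triplicate slides.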 The following applies: 635 nm fluorescence, higher = more signal.
Experiment [19] has as its target Neurogenic locus notch homolog protein 3 (Homo sapiens) (UniProt Q9UM47). The experiment is described as follows: small molecules binding NOTCH3 protein – biochemical, 635/667 nm fluorescence, primary screen (AID 1096). The note with it: small-molecule microarray, 635 nm fluorescence, higher = more signal.
Experiment [20] can be described thus: probe aEGFR binding to arrayed compounds – biochemical, biotinylated probe, 635/667 nm fluorescence, primary screen (AID 1097).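 Further: probe is a biotinylated anti-EGFR antibody binding compounds printed on slides; score combines fluorescence near 667 nm and signal to noise of each spot.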 The following applies: small-molecule microarray, higher = more signal.

Activity calls are given as the source filed them.

Sequence of Pro-neuregulin-1, membrane-bound isoform (Homo sapiens) (Q02297 whole entry, looked up, canonical isoform): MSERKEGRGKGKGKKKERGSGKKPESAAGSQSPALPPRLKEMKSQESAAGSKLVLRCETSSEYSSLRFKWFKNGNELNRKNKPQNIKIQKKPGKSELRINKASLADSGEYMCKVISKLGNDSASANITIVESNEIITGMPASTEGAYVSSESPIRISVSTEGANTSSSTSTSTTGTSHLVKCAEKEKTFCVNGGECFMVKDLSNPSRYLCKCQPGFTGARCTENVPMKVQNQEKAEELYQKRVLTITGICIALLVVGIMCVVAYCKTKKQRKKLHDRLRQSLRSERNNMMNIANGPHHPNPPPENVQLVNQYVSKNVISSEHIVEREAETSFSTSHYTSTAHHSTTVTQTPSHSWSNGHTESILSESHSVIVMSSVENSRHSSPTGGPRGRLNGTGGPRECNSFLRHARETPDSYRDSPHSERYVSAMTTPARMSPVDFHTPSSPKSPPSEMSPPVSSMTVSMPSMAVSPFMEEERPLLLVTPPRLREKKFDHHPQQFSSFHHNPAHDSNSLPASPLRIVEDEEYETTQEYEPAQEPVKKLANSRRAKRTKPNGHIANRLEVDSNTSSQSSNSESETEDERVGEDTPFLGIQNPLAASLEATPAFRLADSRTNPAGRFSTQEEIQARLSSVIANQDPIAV
Sequence of Neurogenic locus notch homolog protein 2 (Homo sapiens) (Q04721 whole entry, looked up, canonical isoform): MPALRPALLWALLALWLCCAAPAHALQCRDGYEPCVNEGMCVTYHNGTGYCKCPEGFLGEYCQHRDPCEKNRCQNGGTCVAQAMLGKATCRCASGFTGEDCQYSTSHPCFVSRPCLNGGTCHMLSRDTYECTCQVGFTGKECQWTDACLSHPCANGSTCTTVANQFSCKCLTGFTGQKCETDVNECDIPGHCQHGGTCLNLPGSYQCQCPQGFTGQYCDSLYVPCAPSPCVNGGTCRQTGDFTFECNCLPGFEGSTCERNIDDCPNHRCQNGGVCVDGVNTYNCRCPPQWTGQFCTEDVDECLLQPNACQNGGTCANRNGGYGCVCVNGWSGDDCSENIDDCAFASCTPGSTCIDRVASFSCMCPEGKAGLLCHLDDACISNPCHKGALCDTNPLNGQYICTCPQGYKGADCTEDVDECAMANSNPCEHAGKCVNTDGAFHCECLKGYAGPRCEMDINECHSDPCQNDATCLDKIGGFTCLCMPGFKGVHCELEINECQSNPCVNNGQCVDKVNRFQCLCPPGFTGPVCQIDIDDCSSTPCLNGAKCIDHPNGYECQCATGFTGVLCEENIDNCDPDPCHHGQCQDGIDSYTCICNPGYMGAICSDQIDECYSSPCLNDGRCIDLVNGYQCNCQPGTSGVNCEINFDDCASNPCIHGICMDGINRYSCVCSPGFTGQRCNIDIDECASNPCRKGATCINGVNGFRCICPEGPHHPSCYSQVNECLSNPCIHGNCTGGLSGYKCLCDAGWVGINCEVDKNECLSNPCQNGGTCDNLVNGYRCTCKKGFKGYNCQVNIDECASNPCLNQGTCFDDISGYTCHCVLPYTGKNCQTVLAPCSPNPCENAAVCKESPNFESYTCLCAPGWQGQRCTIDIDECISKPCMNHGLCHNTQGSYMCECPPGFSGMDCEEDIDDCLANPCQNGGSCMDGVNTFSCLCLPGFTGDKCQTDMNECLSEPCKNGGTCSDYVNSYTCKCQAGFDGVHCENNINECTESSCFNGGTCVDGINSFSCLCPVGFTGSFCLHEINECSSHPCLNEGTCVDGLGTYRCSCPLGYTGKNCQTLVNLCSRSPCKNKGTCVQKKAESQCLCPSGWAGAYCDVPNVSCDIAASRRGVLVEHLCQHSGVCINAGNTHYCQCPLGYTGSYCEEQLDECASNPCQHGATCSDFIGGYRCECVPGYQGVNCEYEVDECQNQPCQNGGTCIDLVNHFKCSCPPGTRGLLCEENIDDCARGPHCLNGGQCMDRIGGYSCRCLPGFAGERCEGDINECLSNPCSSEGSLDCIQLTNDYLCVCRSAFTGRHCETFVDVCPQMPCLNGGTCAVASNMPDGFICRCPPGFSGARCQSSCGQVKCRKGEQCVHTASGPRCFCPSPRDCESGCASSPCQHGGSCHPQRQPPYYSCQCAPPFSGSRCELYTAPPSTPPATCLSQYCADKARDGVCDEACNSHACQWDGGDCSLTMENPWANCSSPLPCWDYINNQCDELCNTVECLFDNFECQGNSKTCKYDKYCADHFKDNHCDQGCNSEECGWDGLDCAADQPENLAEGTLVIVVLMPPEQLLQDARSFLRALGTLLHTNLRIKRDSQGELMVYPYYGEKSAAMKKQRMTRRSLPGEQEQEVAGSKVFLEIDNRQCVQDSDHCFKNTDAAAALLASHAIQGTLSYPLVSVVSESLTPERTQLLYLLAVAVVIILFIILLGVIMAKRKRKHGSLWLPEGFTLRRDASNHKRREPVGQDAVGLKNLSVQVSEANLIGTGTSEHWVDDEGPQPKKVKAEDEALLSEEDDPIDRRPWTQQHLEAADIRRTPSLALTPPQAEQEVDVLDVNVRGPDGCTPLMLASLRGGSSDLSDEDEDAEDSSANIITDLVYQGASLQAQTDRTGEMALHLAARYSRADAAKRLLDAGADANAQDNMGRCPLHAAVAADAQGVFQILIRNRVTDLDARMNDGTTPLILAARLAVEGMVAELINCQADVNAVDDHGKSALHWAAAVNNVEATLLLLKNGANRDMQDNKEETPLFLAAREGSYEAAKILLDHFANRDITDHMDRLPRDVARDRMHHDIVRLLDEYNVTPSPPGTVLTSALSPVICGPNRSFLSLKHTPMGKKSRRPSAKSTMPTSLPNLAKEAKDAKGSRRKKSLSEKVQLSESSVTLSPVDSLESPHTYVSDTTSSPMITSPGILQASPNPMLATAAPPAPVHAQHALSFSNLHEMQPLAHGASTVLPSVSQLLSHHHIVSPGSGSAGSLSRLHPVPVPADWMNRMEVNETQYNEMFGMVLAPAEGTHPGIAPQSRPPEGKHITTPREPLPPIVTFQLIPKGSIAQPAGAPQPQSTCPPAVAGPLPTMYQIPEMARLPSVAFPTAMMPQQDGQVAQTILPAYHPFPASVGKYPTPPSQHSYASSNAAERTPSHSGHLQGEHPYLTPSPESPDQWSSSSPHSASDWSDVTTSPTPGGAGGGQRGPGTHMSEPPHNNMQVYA

In the case of `CC(C)c1ccc(NN2C(C(O)C3=C[C@H]4C[C@@H](C3)C4(C)C)C=CC3C(=O)N(c4ccccc4)C(=O)C32)cc1` (stereo not given in full), the composite z-score in experiment [1] turned out to be 0.481; in [2], 0.357; in experiment [3] it was 0.0301; in experiment [4] it was 0.605; in experiment [5], 1.16; in [6], 1.74. The composite z-score in [7] was 0.885; in [9], 0.907; in experiment [10] it was -0.302; in experiment [11], 1.32; in experiment [15], 2.6; in experiment [17], 0.363. For the same compound, the results for the composite z-score in experiment [18], in [19] and in experiment [20] were 0.501, 1.08 and 0.114, respectively. For the same compound, the z-score in experiment [8] was -1.01 (inactive); in experiment [12] it was 0.191 (inactive); in experiment [13] it was -0.0249 (inactive); in experiment [14] it was 0.264 (inactive); in experiment [16], -0.661 (inactive).

Regarding `O=C1NC(=O)C2C1C=CC(C(O)C(O)CO)N2Nc1ccccn1` (stereo not given), the composite z-score in experiment [1] was -0.304; in [2], -0.0729; in experiment [3], -0.154; in [4] it was 0.383; in experiment [5], 0.864; in experiment [6] it was 0.548. Further, the composite z-score is 0.515 in [7]; 0.0126 in experiment [9]; -0.191 in experiment [10]; 0.635 in [11]; 0.541 in experiment [15]; -0.343 in experiment [17]. In addition, the composite z-score in experiment [18] was found to be 0.349; in [19], 0.32; in experiment [20], 0.0713. For the same compound, the z-score was -0.708 (inactive) in experiment [8]; -0.517 (inactive) in experiment [12]; 0.294 (inactive) in [13]; -0.73 (inactive) in [14]; -1.02 (inactive) in [16].

For the compound `CC[C@H]1C2=C3C(CC[C@H]4C(OCc5ccc(F)cc5C(F)(F)F)OC[C@](C)([C@@H]34)N(C(=O)OC(C)(C)C)C2)C(COC(C)=O)C1COC(C)=O` (stereo not given in full), the composite z-score in experiment [1] is -0.187; in [2] it was -0.25; in experiment [3] it was 0.0311; in experiment [4] it was 0.54; in experiment [5], 1.54; in experiment [6], 1. Further, the composite z-score in experiment [7] is 1.2; in [9], 1.43; in [10], 0.104; in experiment [11], 0.454; in experiment [15], 2.89; in [17] it was 0.0909. Also, the composite z-score was found to be 0.539 in experiment [18], 1.13 in experiment [19] and 0.0507 in [20]. The z-score is 1.48 (inactive) in experiment [8]; -0.284 (inactive) in [12]; 0.387 (inactive) in experiment [13]; 1.46 (inactive) in [14]; -1.31 (inactive) in [16].

In the case of `C=C(COC)/C(=C/C[C@@H](OC(=O)c1ccncc1)c1ccccc1OCCO)c1cnc2ccccc2c1`, the composite z-score in experiment [1] was -0.421; in experiment [2], 0.749; in experiment [3], -0.085; in experiment [4], 0.922; in [5] it was 1.58; in experiment [6], 0.495. For the same compound, the composite z-score in experiment [7] was 1.17; in experiment [9], 0.525; in experiment [10], -0.159; in [11], 1.54; in [15], 2.03; in [17], -0.0304. For the same compound, the values for the composite z-score in experiment [18], in experiment [19] and in experiment [20] were 1.95, 1.02 and 0.0533, respectively. Further, the z-score in [8] is -0.828 (inactive); in [12], -0.564 (inactive); in experiment [13] it was -1.61 (inactive); in [14], 0.698 (inactive); in experiment [16], 1.1 (inactive).
